Results on 27 compounds are retold here after PubChem BioAssay (NCATS).

Active and inactive are the calls of the source. Calls come from the whole dose curve; as a rule, active = well fitted curve in the direction sought with a large enough effect (not every such curve was filed as active); inconclusive = small, poorly fitted or top-dose-only effect, or effect the other way, or another doubt; inactive = no such curve, though single readings can be large or run the other way.

Sequence of Pyruvate kinase PKM (Homo sapiens) (P14618 whole entry, looked up): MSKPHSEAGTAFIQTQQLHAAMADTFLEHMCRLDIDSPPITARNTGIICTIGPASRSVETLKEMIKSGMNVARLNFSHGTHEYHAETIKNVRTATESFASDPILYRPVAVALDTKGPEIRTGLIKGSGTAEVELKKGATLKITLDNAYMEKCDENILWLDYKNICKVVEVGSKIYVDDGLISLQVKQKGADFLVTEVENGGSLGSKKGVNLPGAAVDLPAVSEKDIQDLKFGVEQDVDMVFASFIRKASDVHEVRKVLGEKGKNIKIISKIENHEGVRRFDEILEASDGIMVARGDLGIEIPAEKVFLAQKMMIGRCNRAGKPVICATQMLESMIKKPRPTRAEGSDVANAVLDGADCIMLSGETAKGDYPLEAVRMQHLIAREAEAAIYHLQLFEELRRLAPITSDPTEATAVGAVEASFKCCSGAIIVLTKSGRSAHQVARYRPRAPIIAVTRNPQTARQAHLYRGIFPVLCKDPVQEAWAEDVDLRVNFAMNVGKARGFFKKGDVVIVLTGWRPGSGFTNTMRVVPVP

The assay deals with Pyruvate kinase PKM (Homo sapiens) (UniProt P14618). The assay is described as follows: qHTS Assay for Activators of Human Muscle Pyruvate Kinase (AID 954). Particulars: purified human muscle pyruvate kinase, luciferase-coupled luminescence, 1 h; series mostly up to 57.5 µM. As for the experimental part:
NIH Molecular Libraries Screening Centers Network [MLSCN]
NIH Chemical Genomics Center [NCGC]
Wael M. Rabeh, Lyudmila Nedyalkova and Hee-Wan Park [Structural Genomics Consortium, 100 College St. Toronto, Ontario, Canada]
Human pyruvate kinase muscle 2 enzyme was supplied as a highly purified (>95% pure) preparation by the Structural Genomics Consortium in Toronto (Ontario, Canada) and was assayed for its ability to generate ATP from ADP using phosphoenolpyruvate (PEP) as a substrate. ATP generation was detected in a coupled reaction by luciferase-mediated luminescence, an ATP-dependent process. Pyruvate kinase substrates, PEP and ADP, were present in the assay at Km and approximately […]-fold below Km respectively. The enzyme was assayed at an intermediate level of activity to screen for inhibitors and activators.
NCGC Assay Protocol Summary:
Three uL of substrate mix (final concentration, 50 mM imidazole pH 7.2, 50 mM KCl, 7 mM MgCl2, 0.5 mM PEP, 0.1 mM ADP, 0.01% Tween 20, 0.05% BSA) was dispensed into 1536 well plates. 23 nL of compound were delivered by a pin tool and 1 uL of enzyme mix (final concentration, 0.1 nM pyruvate kinase, 50 mM imidazole pH 7.2, 0.05% BSA) was added. Plates were incubated at room temperature for 1 hour. Two uL of detection and kinase stop mix (PKLight, Cambrex) was added, the plates centrifuged, and luminescence read by a ViewLux (Perkin Elmer) at 5 second exposure/plate. Data were normalized to the uninhibited and AC100 inhibition (no enzyme or 110 uM N-methyl-2,3-diphenyl-1,2,4-thiadiazol-5-imine; CID: 682802; LOPAC-S-4063). To monitor activation, 0.3 nM pyruvate kinase was included in one control column.
For orientation: Quantitative high-throughput screening tests each substance at several concentrations.
Turning to `C[C@]12CC[C@@H]3c4ccc(O)cc4CC[C@H]3[C@@H]1CCC2=O`, the compound was called inactive.
`Cc1cc(N)c2ccccc2[n+]1CCCCCCCCCC[n+]1c(C)cc(N)c2ccccc21`: the call was inactive.
For `CCN(CC)CCOC(=O)C1(C2CCCCC2)CCCCC1` the value was “inactive”; for `N=c1c[n+](N2CCOCC2)[n-]o1`, “inactive”.
With `C[C@]12C[C@H](O)[C@H]3[C@@H](CCC4=CC(=O)CC[C@@]43C)[C@@H]1CC[C@@H]2C(=O)CO`, the compound was called inactive.
Next, `CN(C)CCC=C1c2ccccc2CCc2ccccc21`: “inactive”; `Nc1cc(=O)[nH]c(N)n1`: “inactive”.
With `C=Cc1c(C)c2cc3[nH]c(cc4nc(cc5nc(cc1[nH]2)C(C)=C5CCC(=O)O)C(CCC(=O)O)=C4C)c(C)c3C=C`, the compound was classed as inactive.
Take `OCc1cc(C(O)CNCCCCCCOCCCCc2ccccc2)ccc1O` (configuration not stated): the outcome was inactive.
Consider `CC1=C(CC(=O)O)c2cc(F)ccc2/C1=C\c1ccc(S(C)=O)cc1` (configuration not stated), for which the result was inactive.
On to `CCCn1cnc2c1c(=O)n(CCCCC(C)=O)c(=O)n2C`, for which the compound was called inactive.
`CC(=O)OCC(=O)[C@@]1(O)CC[C@H]2[C@@H]3CCC4=CC(=O)CC[C@]4(C)[C@H]3C(=O)C[C@@]21C`: the call was inactive.
Regarding `CC(C)C(=O)c1c(C(C)C)nn2ccccc12`, the compound was called inactive.
For `CN(C)CCCN1c2ccccc2CCc2ccccc21`, the outcome was inactive.
For `NC(=O)c1ncn([C@@H]2O[C@H](CO)[C@@H](O)[C@H]2O)n1`, the call was inactive.
As to `NC(N)=NCCC[C@H](N)C(=O)O`, the compound was classed as inactive.
Turning to `C#CCN(C)Cc1ccccc1`, the compound was called inactive.
For `CC(C)NC[C@H](O)c1ccc(O)c(O)c1` the value was “inactive”; for `COC(=O)C1=C(C)NC(C)=C(C(=O)OC)C1c1ccccc1[N+](=O)[O-]`, “inactive”.
Take `CCN(CC)CCNC(=O)c1cc(Cl)c(N)cc1OC`: the compound was classed as inactive.
On to `NC1CCN(c2cccc(Cl)n2)CC1`, for which the call was inactive.
Consider `CNCCCC1c2ccccc2C=Cc2ccccc21`, for which the outcome was inactive.
On to `OCCN1CCN(CCCN2c3ccccc3Sc3ccc(Cl)cc32)CC1`, for which the result was inactive.
For the compound `CC1=C(CC(=O)O)c2cc(F)ccc2/C1=C\c1ccc(S(C)(=O)=O)cc1`, the outcome was inactive.
Consider `CCCCCCCCCCCCCCCC(=O)NCCO`, for which the result was inactive.
Take `COc1ccc(Cl)cc1C(=O)NCCc1ccc(S(=O)(=O)NC(=O)NC2CCCCC2)cc1`: the compound was classed as inactive.
For `CN(C)CCCN1c2ccccc2Sc2ccc(Cl)cc21`, the result was inactive.
